Compounds with a hit are over-represented: about 0.5% of the library has one in this group of screens.
E coli growth-1 – blocks Escherichia coli growth; hit rate 0.21% among 330,000; OD600, 23 h; stronger effect = lower value; OD600 absorbance (no concentration beside the values);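 active means OD600 absorbance below the run mean of sample wells minus 3.6 SD, in any replicate, cut at about 0.56 in these data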
Tat export inh – E. coli Tat transport inhibition; E. coli MC4100 TorA-mCherry Tat export, fluorescence; inhibition, % at 10 µM; hit rate 0.036% among 340,000;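 active means mean replicate inhibition at least 50% and at least half of replicates individually reaching 50%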;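 further: exported cargo escapes ClpAP degradation while cytoplasmic cargo is degraded and loses fluorescence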
AddAB inh – less growth of phage-infected E. coli with AddAB; E. coli expressing H. pylori AddAB, absorbance growth; inhibition, % at 11.9 µM; hit rate 0.29% among 330,000; AID 435030; in the data active means inhibition above about 12%
phage Ecoli inh – E. coli growth loss with phage present; growth absorbance; inhibition, % at 11.9 µM; hit rate 0.26% among 360,000; AID 651602; in the data active means inhibition above about 11%
E coli growth-2 – bacterial growth inhibition, counter-screen for AddAB inhibitors | inhibition, % at 11.9 µM | hit rate 0.27% among 330,000 | E. coli V3065 growth, OD600 absorbance, 18 h;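 active means inhibition above the campaign's mean inhibition across all tested compounds plus 3 SD, cut at about 9.9% in these data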;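 further: uninfected addAB+ strain grown without phage in ampicillin broth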
AddAB conf – confirmation screen: growth loss of phage-infected E. coli expressing H. pylori AddAB. shares compounds with AddAB inh. inhibition, % at 11.9 µM. E. coli V3065 expressing H. pylori AddAB, T4 phage, OD; T4 phage with gene 2 nonsense mutations. hit rate 64% among 880;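 active means mean inhibition above a set limit taken from the earlier primary screen, cut at about 13% in these data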;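 further: higher means less bacterial growth since AddAB block lets phage replicate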
RecBCD counter – reduces growth of phage-infected RecBCD+ E. coli, AddAB inhibitor counter-screen | inhibition, % at 11.9 µM | AID 488955 | hit rate 73% among 880 | shares compounds with AddAB inh | E. coli V66 + mutant T4 phage, OD growth;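 active means mean inhibition above the mean of solvent-only control wells plus 3 SD, cut at about 4% in these data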;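 further: optical density read after an 18 h incubation at 37 °C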
Bact viability – counter-screen: bacterial growth inhibition | inhibition, % at 11.9 µM | bacterial viability, absorbance (AddAB counterscreen) | shares compounds with AddAB inh | hit rate 35% among 880; in the data active means inhibition above about 25%
RecBCD conf – confirmation: growth loss of phage-infected RecBCD+ E. coli (RecBCD inhibitor screen) | inhibition, % at 11.9 µM | AID 651982 | hit rate 45% among 890 | shares compounds with phage Ecoli inh | E. coli V66 + T4 2- phage, growth OD;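 active means mean inhibition over triplicates exceeding the hit threshold derived in the original primary screen, cut at about 11% in these data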
Ecoli viability – bacterial viability inhibition counter-screen for RecBCD. shares compounds with phage Ecoli inh. inhibition, % at 11.9 µM. hit rate 29% among 890. AID 651983. E. coli viability, absorbance (OD) growth; in the data active means inhibition above about 20%;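 further: E. coli strain V66 grown with compound alone and no phage infection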
AddAB phage OD – growth loss of phage-infected AddAB E. coli, RecBCD counter-screen. shares compounds with phage Ecoli inh. E. coli expressing H. pylori AddAB + T4 phage, OD growth; gene 2 mutant T4, recBCD-deleted host. inhibition, % at 11.9 µM. hit rate 45% among 890;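 active means mean inhibition above the solvent-only control wells' mean plus 3 SD, cut at about 22% in these data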;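 further: higher means less bacterial growth from phage killing when AddAB is blocked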
Each line names hits and unclear results; the compound was inactive in the other large screens (follow-up assays come after a bar, where shown).

Cc1cnc(C=NNC(N)=S)c2cccc(N)c12	none (no result: E coli growth-1, AddAB inh, E coli growth-2)
O=C(Cn1cnc2ccccc21)Nc1ccc2c(c1)OCCCO2	AddAB inh 17, phage Ecoli inh 16, E coli growth-2 13 | AddAB conf 23 | RecBCD counter 16 | Bact viability inactive | RecBCD conf 12 | Ecoli viability inactive | AddAB phage OD inactive
CCOC(=O)c1cn(CC)c2cc(N3CCN(C)CC3)c(F)cc2c1=O	E coli growth-1 0.068, AddAB inh 99, phage Ecoli inh 27, E coli growth-2 97 | AddAB conf 102 | RecBCD counter 19 | Bact viability 100 | RecBCD conf 11 | Ecoli viability inactive | AddAB phage OD 89
O=C(O)c1cccc(NC(=S)N/N=C/c2ccccn2)c1	AddAB inh 17, phage Ecoli inh 23, E coli growth-2 16 (no result: E coli growth-1) | AddAB conf 19 | RecBCD counter 17 | Bact viability inactive | RecBCD conf 11 | Ecoli viability inactive | AddAB phage OD inactive
COc1ccc2nc(NC(=O)CCNC(=O)c3ccco3)sc2c1	AddAB inh 16, phage Ecoli inh 12, E coli growth-2 14 | AddAB conf 14 | RecBCD counter 12 | Bact viability inactive | RecBCD conf inactive | Ecoli viability inactive | AddAB phage OD inactive
O=C(N/N=C\c1ccc([N+](=O)[O-])o1)c1cncc(Br)c1	none (no result: E coli growth-1)
O=[N+]([O-])c1cc([N+](=O)[O-])c2cccnc2c1Oc1ccccc1O	none
Cn1nnnc1SCC1=C(C(=O)O)N2C(=O)[C@@H](NC(=O)[C@H](O)c3ccccc3)[C@H]2SC1	none (no result: E coli growth-1, phage Ecoli inh)
O=C1OC(CN2CCOCC2)CN1N=Cc1ccc([N+](=O)[O-])o1 (centres undefined)	E coli growth-1 0.064, AddAB inh 98, phage Ecoli inh 86, E coli growth-2 99 | AddAB conf 100 | RecBCD counter 81 | Bact viability 100 | RecBCD conf 64 | Ecoli viability 83 | AddAB phage OD 100
O=c1[nH]cnc2c1ncn2[C@@H]1C[C@@H](O)[C@H](CO)O1	none
O=[N+]([O-])c1ccc(N/N=C/c2cccc(O)c2O)c(S(=O)(=O)N2CCOCC2)c1	none (no result: E coli growth-1)
COc1ccc(C2C=CCN(CC3CC3)CC(=O)N2Cc2ccc(F)cc2)cc1 (centres undefined)	none (no result: Tat export inh, AddAB inh, phage Ecoli inh, E coli growth-2)
COc1ccc(O)c(/C=N/NC(=O)c2ccc(CSc3nc(C)cc(C)n3)cc2)c1	AddAB inh 16, phage Ecoli inh 11, E coli growth-2 11 (no result: E coli growth-1) | AddAB conf inactive | RecBCD counter 8.0 | Bact viability inactive | RecBCD conf inactive | Ecoli viability inactive | AddAB phage OD inactive
CC[C@@H](C)[C@@H]1CN([C@@H](C)CN2CCC[C@H]2CN2C(N)=NC[C@H]2CC(C)C)C(=N)N1CCc1ccc(Cl)c(Cl)c1	none (no result: E coli growth-1)
O=C(N/N=C/c1ccc(O)cc1O)C(=O)N/N=C/c1ccc(O)cc1O	AddAB inh 28, phage Ecoli inh 22, E coli growth-2 30 (no result: E coli growth-1) | AddAB conf 22 | RecBCD counter 24 | Bact viability inactive | RecBCD conf 19 | Ecoli viability 21 | AddAB phage OD 29
COc1ccc(-c2cc(N3CCCC3)n3ncnc3n2)cc1	AddAB inh 17, phage Ecoli inh 14, E coli growth-2 20 | AddAB conf 21 | RecBCD counter 14 | Bact viability inactive | RecBCD conf inactive | Ecoli viability inactive | AddAB phage OD inactive
CCn1cc(SCC(=O)NCc2ccc3c(c2)OCO3)c2ccccc21	none
CC[C@]12C(=O)N(C)CC(C3C(=O)N(C)C(=O)C31)N2C(=O)c1ccc(C(C)(C)C)cc1 (some centres undefined)	none (no result: Tat export inh, AddAB inh, phage Ecoli inh, E coli growth-2)
N#C/C(N=Nc1ccccc1O)=N\Nc1ccccc1O	AddAB inh 23, phage Ecoli inh 30, E coli growth-2 22 (no result: E coli growth-1) | AddAB conf 89 | RecBCD counter 27 | Bact viability 94 | RecBCD conf 25 | Ecoli viability 25 | AddAB phage OD 94
O=C(NNC(=O)C1CCN(S(=O)(=O)c2ccc(Cl)cc2)CC1)c1ccccc1O	AddAB inh 12, phage Ecoli inh 12 (no result: E coli growth-1) | AddAB conf inactive | RecBCD counter 7.3 | Bact viability inactive | RecBCD conf inactive | Ecoli viability inactive | AddAB phage OD inactive
CC(C)(C)OC(=O)CC1CC=CCC(CC(=O)N(CCO)Cc2ccccc2)C(=O)N2CCCC2COC1=O (centres undefined)	none (no result: Tat export inh, AddAB inh, phage Ecoli inh, E coli growth-2)
O=c1nc(N/N=C/c2ccccn2)cn[nH]1	AddAB inh 29, phage Ecoli inh 31, E coli growth-2 29 (no result: E coli growth-1) | AddAB conf 30 | RecBCD counter 31 | Bact viability inactive | RecBCD conf 24 | Ecoli viability 32 | AddAB phage OD 31
COc1ccc(C(=O)C=CN2CCOCC2)cc1	none (no result: Tat export inh, AddAB inh, phage Ecoli inh, E coli growth-2)
COC(=O)C1=C(C)N(Cc2ccccc2C(F)(F)F)C(=NCc2cccc(C(F)(F)F)c2)NC1c1ccc(C(F)(F)F)cc1 (centres undefined)	none (no result: E coli growth-1, Tat export inh, AddAB inh, E coli growth-2)
C=CCOC(=O)C1=CC(c2coc3ccccc3c2=O)C(CCCO)C(OCC)O1 (centres undefined)	none (no result: Tat export inh, AddAB inh, phage Ecoli inh, E coli growth-2)
CC(C)(C)OC(=O)NCCCCC(NC(=O)c1[nH]cnc1C(=O)Nc1ccccc1)C(=O)OC(C)(C)C (centres undefined)	none (no result: Tat export inh, AddAB inh, phage Ecoli inh, E coli growth-2)
CC(NC(=O)c1ccc(Cl)cc1)C(=O)NCCc1ccc(S(N)(=O)=O)cc1 (centres undefined)	none (no result: Tat export inh, AddAB inh, phage Ecoli inh, E coli growth-2)
Oc1ccc2ccccc2c1/C=N/Nc1nnc(-c2ncc[nH]2)c2ccccc12	AddAB inh 19, phage Ecoli inh 17, E coli growth-2 14 (no result: E coli growth-1) | AddAB conf 22 | RecBCD counter 24 | Bact viability inactive | RecBCD conf 17 | Ecoli viability 22 | AddAB phage OD 27
CCOC(=O)C1=Nc2ccccc2C1=[N+]=[N-]	AddAB inh 98, phage Ecoli inh 91, E coli growth-2 96 (no result: E coli growth-1) | AddAB conf 100 | RecBCD counter 98 | Bact viability 101 | RecBCD conf 98 | Ecoli viability 99 | AddAB phage OD 101
COc1ccccc1NC(=O)NNC(=O)c1cc2ccccc2cc1O	AddAB inh 15, phage Ecoli inh 12, E coli growth-2 12 | AddAB conf 14 | RecBCD counter 14 | Bact viability inactive | RecBCD conf inactive | Ecoli viability inactive | AddAB phage OD inactive

Screens deposited in PubChem by several laboratories.
